Test results published in article PMC7862700, “An all-to-all approach to the identification of sequence-specific readers for epigenetic DNA modifications on cytosine”.

Key:
Assay in all cases: DAPPL (digital affinity profiling via proximity ligation, sequencing); 10 mM Tris-HCl pH 7.5, 50 mM NaCl, 1 mM DTT, 4% glycerol, room temperature, 30 min; GST-TFs on glutathione beads, 16-mer random dsDNA library, 0.1% formaldehyde crosslink after washing; high values mean tight binding
Settings in all cases: protein: recombinant; tags: N-terminal GST; dsDNA, one strand shown
FLI1 = biological target: T1, FLI1 (Homo sapiens, UniProt Q01543 1-452)
T1 sequence: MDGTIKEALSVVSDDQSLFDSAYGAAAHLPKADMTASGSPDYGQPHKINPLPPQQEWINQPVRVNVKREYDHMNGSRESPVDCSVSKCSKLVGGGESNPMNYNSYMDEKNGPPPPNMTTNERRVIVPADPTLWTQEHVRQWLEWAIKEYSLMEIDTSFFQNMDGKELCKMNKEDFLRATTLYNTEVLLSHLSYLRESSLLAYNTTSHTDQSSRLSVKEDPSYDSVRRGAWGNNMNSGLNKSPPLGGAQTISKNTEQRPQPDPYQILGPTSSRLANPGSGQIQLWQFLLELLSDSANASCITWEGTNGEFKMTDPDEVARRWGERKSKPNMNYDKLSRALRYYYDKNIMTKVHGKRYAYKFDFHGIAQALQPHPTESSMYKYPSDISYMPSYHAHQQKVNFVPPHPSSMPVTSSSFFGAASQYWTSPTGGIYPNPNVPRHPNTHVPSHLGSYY
Summary of the method: (§1)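 Human transcription factors carrying a GST fusion were produced in yeast, bound to glutathione beads, tagged with DNA barcodes and pooled together with a tag-only sample. Each pool was held with 200 nmole of a random double-stranded 16-mer DNA library in Tris/NaCl/DTT/glycerol buffer for 30 min at room temperature, then washed, crosslinked in 0.1% formaldehyde, proximity-ligated with BsaI/T4 ligase (1 h, 37 °C), PCR-amplified and sequenced on an Illumina NextSeq500. Binding signal is the read frequency of each hexamer for a given factor divided by its frequency in the tag-only sample.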

ELK1 = biological target: T2, ELK1 (Homo sapiens, UniProt P19419 1-428)
T2 sequence: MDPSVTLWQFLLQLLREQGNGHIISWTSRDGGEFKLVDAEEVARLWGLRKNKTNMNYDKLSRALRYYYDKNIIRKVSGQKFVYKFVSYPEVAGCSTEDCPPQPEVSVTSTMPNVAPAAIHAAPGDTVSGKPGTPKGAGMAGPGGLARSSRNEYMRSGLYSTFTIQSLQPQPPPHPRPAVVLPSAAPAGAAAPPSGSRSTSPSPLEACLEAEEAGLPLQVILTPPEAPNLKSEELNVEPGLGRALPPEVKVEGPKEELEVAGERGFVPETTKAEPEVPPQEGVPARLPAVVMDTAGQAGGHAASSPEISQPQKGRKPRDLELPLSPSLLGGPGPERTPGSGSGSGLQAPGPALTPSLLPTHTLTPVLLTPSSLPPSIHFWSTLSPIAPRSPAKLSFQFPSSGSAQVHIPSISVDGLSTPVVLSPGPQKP
Summary of the method: as §1

GABPA = biological target: T3, GABPA (Homo sapiens, UniProt Q06546 1-454)
T3 sequence: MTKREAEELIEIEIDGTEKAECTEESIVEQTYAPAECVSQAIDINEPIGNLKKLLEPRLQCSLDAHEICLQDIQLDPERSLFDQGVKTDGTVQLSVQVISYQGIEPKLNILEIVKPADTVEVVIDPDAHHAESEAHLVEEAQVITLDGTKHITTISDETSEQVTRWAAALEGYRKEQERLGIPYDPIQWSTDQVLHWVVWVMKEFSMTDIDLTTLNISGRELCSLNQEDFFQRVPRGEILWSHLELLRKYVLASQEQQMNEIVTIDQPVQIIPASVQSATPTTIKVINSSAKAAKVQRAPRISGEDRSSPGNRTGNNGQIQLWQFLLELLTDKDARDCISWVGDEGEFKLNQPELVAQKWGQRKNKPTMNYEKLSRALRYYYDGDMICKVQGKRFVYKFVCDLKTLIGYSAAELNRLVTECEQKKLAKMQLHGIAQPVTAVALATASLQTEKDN
Summary of the method: as §1

ELF1 = ELF1 (Homo sapiens, UniProt P32519 1-619)
Summary of the method: as §1

EHF = biological target: T4, EHF (Homo sapiens, UniProt Q9NZC4 1-300)
T4 sequence: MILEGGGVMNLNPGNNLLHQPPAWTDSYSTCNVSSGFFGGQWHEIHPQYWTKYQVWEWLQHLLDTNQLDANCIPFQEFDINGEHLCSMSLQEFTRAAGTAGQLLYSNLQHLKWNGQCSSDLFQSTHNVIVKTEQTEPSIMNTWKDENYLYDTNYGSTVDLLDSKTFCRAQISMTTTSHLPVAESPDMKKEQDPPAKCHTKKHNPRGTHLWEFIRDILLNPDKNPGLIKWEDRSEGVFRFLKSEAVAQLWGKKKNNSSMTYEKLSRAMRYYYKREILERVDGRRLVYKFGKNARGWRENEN
Summary of the method: as §1

ETV5 = ETV5 (Homo sapiens, UniProt P41161 1-510)
Summary of the method: as §1

SPIC = biological target: T5, SPIC (Homo sapiens, UniProt Q8N5J4 1-248)
T5 sequence: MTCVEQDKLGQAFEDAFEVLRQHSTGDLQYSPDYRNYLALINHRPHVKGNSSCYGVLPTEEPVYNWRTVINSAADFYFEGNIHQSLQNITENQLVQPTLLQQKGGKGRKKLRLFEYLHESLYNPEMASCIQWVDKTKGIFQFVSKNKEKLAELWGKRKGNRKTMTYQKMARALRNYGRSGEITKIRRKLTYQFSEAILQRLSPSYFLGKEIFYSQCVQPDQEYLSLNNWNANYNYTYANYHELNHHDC
Summary of the method: as §1

ELF4 = ELF4 (Homo sapiens, UniProt Q99607 1-663)
Summary of the method: as §1

ELK4 = biological target: T6, ELK4 (Homo sapiens, UniProt P28324-2 1-405)
T6 sequence: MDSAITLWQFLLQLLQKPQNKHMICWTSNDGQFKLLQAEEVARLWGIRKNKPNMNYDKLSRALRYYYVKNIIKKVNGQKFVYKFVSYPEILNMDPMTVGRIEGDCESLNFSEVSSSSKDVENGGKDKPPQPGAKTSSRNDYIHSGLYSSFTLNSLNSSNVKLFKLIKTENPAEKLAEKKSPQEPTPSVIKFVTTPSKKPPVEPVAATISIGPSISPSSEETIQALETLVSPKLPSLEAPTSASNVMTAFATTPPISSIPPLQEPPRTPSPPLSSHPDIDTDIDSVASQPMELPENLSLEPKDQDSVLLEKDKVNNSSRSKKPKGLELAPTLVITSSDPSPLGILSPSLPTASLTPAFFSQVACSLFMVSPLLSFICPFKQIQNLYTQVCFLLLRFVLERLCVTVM
Summary of the method: as §1

ETV2 = biological target: T7, ETV2 (Homo sapiens, UniProt O00321 1-342)
T7 sequence: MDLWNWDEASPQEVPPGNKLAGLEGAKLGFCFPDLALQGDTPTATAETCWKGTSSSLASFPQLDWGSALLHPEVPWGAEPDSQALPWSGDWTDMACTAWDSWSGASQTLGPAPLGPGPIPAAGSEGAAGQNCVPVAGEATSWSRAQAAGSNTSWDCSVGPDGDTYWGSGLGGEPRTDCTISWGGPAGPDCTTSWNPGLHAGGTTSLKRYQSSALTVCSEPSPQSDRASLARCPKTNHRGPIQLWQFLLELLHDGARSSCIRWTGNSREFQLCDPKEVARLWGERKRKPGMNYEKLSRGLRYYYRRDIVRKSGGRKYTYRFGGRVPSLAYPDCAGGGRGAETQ
Summary of the method: as §1

ELF3 = biological target: T8, ELF3 (Homo sapiens, UniProt P78545 1-371)
T8 sequence: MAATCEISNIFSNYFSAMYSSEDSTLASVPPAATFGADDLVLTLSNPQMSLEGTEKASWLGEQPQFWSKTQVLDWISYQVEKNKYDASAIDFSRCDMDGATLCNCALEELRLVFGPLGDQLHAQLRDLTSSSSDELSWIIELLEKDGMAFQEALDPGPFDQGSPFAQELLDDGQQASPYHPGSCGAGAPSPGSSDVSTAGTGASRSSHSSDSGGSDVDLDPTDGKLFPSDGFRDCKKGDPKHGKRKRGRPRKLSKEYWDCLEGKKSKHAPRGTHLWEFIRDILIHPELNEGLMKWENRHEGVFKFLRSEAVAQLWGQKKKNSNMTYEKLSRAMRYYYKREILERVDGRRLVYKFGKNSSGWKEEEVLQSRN
Summary of the method: as §1

ETV1 = ETV1 (Homo sapiens, UniProt P50549 1-477)
Summary of the method: as §1

ERG = biological target: T9, ERG (Homo sapiens, UniProt P11308 1-479)
T9 sequence: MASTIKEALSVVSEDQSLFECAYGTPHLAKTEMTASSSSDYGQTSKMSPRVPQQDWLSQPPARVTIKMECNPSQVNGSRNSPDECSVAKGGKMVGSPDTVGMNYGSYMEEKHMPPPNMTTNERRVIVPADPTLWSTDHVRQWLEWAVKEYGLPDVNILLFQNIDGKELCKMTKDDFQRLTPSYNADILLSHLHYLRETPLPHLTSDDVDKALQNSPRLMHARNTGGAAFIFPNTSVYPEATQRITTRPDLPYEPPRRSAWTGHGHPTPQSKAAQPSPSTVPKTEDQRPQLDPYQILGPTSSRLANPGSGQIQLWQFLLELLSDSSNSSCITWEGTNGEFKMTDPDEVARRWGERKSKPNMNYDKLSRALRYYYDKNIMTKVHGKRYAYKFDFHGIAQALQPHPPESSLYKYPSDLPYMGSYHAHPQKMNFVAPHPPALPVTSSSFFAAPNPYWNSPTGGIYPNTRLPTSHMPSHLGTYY
Summary of the method: as §1

SPI1 = SPI1 (Homo sapiens, UniProt P17947 1-270)
Summary of the method: as §1

SPIB = SPIB (Homo sapiens, UniProt Q01892 1-262)
Summary of the method: as §1

ELK3 = biological target: T10, ELK3 (Homo sapiens, UniProt P41970 1-407)
T10 sequence: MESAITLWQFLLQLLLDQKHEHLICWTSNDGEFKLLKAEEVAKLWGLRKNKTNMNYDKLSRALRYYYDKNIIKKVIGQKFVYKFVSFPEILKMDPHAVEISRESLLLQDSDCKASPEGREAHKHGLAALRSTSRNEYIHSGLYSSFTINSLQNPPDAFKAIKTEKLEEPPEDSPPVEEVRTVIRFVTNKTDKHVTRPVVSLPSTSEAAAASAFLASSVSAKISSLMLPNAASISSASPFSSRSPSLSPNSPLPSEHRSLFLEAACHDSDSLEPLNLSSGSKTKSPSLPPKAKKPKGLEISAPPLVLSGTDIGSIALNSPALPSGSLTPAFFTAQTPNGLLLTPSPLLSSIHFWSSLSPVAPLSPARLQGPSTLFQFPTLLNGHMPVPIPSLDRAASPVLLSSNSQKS
Summary of the method: as §1

FEV = biological target: T11, FEV (Homo sapiens, UniProt Q99581 1-238)
T11 sequence: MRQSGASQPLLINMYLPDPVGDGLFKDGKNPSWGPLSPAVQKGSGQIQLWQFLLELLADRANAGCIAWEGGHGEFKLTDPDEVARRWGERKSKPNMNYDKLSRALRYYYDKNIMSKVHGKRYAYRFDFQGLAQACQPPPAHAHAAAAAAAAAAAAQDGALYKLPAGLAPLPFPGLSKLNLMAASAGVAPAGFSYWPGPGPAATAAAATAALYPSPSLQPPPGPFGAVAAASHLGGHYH
Summary of the method: as §1

Sequence of ETV5 (P41161 whole entry): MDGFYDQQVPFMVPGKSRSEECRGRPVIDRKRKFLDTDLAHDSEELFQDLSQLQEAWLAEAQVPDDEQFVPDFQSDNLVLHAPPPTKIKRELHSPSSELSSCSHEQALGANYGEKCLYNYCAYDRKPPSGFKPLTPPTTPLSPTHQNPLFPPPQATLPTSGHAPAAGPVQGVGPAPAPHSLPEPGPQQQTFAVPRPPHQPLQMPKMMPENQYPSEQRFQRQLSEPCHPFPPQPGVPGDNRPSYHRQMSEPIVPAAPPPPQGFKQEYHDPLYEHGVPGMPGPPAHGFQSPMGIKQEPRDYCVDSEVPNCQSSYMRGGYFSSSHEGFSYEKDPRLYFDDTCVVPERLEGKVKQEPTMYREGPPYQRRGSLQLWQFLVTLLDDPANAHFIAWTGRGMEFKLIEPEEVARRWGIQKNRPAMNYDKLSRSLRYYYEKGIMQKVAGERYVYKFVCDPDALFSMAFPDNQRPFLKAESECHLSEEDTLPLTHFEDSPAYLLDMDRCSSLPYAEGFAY
Sequence of ELF1 (P32519 whole entry): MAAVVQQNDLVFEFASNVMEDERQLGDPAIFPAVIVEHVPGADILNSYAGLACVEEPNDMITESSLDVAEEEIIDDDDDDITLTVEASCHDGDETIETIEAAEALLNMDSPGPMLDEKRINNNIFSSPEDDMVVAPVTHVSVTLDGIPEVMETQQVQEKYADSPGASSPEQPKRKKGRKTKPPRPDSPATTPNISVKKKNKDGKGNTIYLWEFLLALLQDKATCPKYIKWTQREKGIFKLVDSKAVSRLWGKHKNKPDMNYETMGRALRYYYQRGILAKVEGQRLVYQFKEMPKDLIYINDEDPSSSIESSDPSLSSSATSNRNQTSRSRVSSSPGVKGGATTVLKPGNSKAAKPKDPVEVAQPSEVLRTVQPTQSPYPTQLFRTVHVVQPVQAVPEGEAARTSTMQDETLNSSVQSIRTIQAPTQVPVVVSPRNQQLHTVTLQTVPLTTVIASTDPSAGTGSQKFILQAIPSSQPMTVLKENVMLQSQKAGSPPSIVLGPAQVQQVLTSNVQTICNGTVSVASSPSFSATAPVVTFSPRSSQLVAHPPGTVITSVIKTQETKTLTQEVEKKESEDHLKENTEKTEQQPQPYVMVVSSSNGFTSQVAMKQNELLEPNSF
Sequence of ELF4 (Q99607 whole entry): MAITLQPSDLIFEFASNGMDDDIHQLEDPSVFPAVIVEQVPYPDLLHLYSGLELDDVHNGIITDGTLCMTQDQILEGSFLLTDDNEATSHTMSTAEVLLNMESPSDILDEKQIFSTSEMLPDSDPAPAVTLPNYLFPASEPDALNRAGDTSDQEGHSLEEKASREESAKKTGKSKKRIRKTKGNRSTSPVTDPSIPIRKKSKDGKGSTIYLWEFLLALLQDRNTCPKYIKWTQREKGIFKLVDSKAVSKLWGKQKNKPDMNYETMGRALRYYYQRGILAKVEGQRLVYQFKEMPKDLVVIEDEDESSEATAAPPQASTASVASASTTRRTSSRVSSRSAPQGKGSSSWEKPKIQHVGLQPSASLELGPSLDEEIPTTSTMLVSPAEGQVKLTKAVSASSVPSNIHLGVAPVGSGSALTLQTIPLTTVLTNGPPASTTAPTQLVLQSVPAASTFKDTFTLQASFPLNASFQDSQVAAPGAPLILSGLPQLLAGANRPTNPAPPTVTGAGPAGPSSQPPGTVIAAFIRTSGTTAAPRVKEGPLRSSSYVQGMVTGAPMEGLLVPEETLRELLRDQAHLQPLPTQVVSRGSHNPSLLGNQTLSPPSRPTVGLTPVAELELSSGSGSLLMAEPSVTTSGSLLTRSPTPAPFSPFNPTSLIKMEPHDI
Sequence of ETV1 (P50549 whole entry): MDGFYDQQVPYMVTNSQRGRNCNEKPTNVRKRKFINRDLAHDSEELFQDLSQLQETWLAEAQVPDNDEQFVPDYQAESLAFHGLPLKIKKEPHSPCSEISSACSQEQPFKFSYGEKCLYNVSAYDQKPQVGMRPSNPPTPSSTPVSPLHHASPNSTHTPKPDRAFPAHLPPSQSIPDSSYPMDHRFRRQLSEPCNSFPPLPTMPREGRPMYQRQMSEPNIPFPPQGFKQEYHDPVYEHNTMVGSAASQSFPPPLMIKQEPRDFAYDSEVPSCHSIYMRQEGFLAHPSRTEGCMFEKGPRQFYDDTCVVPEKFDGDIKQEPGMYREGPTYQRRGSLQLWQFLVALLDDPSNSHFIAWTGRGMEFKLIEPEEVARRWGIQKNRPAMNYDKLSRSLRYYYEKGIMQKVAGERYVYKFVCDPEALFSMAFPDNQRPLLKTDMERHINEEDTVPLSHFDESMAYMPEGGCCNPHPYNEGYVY
Sequence of SPIB (Q01892 whole entry): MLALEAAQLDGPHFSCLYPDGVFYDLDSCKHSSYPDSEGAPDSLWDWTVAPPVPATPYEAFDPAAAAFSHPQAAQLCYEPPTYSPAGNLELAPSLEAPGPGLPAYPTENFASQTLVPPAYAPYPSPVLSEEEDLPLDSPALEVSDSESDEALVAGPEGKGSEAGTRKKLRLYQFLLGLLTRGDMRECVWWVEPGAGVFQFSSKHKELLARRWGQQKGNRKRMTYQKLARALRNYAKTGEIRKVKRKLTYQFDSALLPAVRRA

## GCAATA
FLI1
  binding signal: 1.02 fold enrichment (6-mer frequency, TF over GST control)
ELK1
  binding signal: 1.1 fold enrichment (6-mer frequency, TF over GST control)
GABPA
  binding signal: 1.02 fold enrichment (6-mer frequency, TF over GST control)
ELF1
  binding signal: 1.05 fold enrichment (6-mer frequency, TF over GST control)
EHF
  binding signal: 1.07 fold enrichment (6-mer frequency, TF over GST control)
ETV5
  binding signal: 1.07 fold enrichment (6-mer frequency, TF over GST control)
SPIC
  binding signal: 1.16 fold enrichment (6-mer frequency, TF over GST control)
ELF4
  binding signal: 1.07 fold enrichment (6-mer frequency, TF over GST control)
ELK4
  binding signal: 1.11 fold enrichment (6-mer frequency, TF over GST control)
ETV2
  binding signal: 1.01 fold enrichment (6-mer frequency, TF over GST control)
ELF3
  binding signal: 1.09 fold enrichment (6-mer frequency, TF over GST control)
ETV1
  binding signal: 1.07 fold enrichment (6-mer frequency, TF over GST control)

## ATGTAG
FLI1
  binding signal: 1.05 fold enrichment (6-mer frequency, TF over GST control)
ELK1
  binding signal: 1.03 fold enrichment (6-mer frequency, TF over GST control)
GABPA
  binding signal: 1.04 fold enrichment (6-mer frequency, TF over GST control)
ERG
  binding signal: 1.01 fold enrichment (6-mer frequency, TF over GST control)
ELF1
  binding signal: 1.09 fold enrichment (6-mer frequency, TF over GST control)
EHF
  binding signal: 1.07 fold enrichment (6-mer frequency, TF over GST control)
SPI1
  binding signal: 1 fold enrichment (6-mer frequency, TF over GST control)
SPIB
  binding signal: 1.01 fold enrichment (6-mer frequency, TF over GST control)
ELK3
  binding signal: 1.05 fold enrichment (6-mer frequency, TF over GST control)
FEV
  binding signal: 1.02 fold enrichment (6-mer frequency, TF over GST control)
ETV5
  binding signal: 1.08 fold enrichment (6-mer frequency, TF over GST control)
SPIC
  binding signal: 1.09 fold enrichment (6-mer frequency, TF over GST control)
ELF4
  binding signal: 1.1 fold enrichment (6-mer frequency, TF over GST control)
ELK4
  binding signal: 1.15 fold enrichment (6-mer frequency, TF over GST control)
ETV2
  binding signal: 1.03 fold enrichment (6-mer frequency, TF over GST control)
ELF3
  binding signal: 1.06 fold enrichment (6-mer frequency, TF over GST control)

## CATGTA
FLI1
  binding signal: 1.15 fold enrichment (6-mer frequency, TF over GST control)
ELK1
  binding signal: 1.06 fold enrichment (6-mer frequency, TF over GST control)
ELF1
  binding signal: 1.11 fold enrichment (6-mer frequency, TF over GST control)
EHF
  binding signal: 1.04 fold enrichment (6-mer frequency, TF over GST control)
SPI1
  binding signal: 1.02 fold enrichment (6-mer frequency, TF over GST control)
ELK3
  binding signal: 1.13 fold enrichment (6-mer frequency, TF over GST control)
FEV
  binding signal: 1.03 fold enrichment (6-mer frequency, TF over GST control)
ETV5
  binding signal: 1.08 fold enrichment (6-mer frequency, TF over GST control)
SPIC
  binding signal: 1.08 fold enrichment (6-mer frequency, TF over GST control)
ELF4
  binding signal: 1.14 fold enrichment (6-mer frequency, TF over GST control)
ELK4
  binding signal: 1.16 fold enrichment (6-mer frequency, TF over GST control)
ETV2
  binding signal: 1.11 fold enrichment (6-mer frequency, TF over GST control)
ELF3
  binding signal: 1.03 fold enrichment (6-mer frequency, TF over GST control)
ETV1
  binding signal: 1.06 fold enrichment (6-mer frequency, TF over GST control)
